Structures are written as SMILES. Several values for one entry are separate records, joined by “and”; a condition that tells them apart may be missing. Identical values can stand only once. Records with an inconclusive call do not appear. Activity calls are given as the source filed them. Unless noted, calls follow the shape of the dose curve; as a rule, active = well fitted curve in the direction sought with a large enough effect in the repeat runs; inconclusive = weak or mixed curves; inactive = no such curve, though single readings can be large; an effect the other way counts as inactive or inconclusive.

For assay [1], the target named is Acetylcholinesterase (Homo sapiens) (UniProt P22303). Put plainly: Acetylcholinesterase (AChE) small molecule antagonists: colormetric cell-based qHTS assay (AID 1347395; calls by dose curve; also: nearly all actives have a fitted effect of over 30% in size; also: potency is read from the fitted curve at half-maximal effect). The procedure, abridged:
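After overnight attachment at 37 C, SH-SY5Y cells get 30 min compound exposure; detection cocktail (acetylthiocholine, DTNB) then incubates 90 min at 37 C, and absorbance reflects AChE-generated thiocholine.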
For orientation: qHTS replaces the single test concentration by a dilution series.

Assay [2] has the same target. Description: Acetylcholinesterase (AChE) small molecule antagonists: enzyme-based qHTS assay (AID 1347397; calls by dose curve; also: nearly all actives have a fitted effect of over 55% in size). Particulars: Potency: AChE enzyme activity inhibition. The procedure, abridged:
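Recombinant human AChE, dispensed at 50 mU/mL, was preincubated with Tox21 10K compounds or DMSO vehicle for 30 min at room temperature. DTNB plus acetylthiocholine was then added, and thiocholine was measured colorimetrically after a further 10 min.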

Assay [3] has the same target. Description: Acetylcholinesterase (AChE) small molecule antagonists: fluorescence cell-based qHTS assay (AID 1347398; calls by dose curve; also: nearly all actives have a fitted effect of over 50% in size; also: potency is read from the fitted curve at half-maximal effect). The note with it: Potency: AChE activity. A digest of the protocol: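 Human SH-SY5Y cells were plated overnight at 37 C, exposed to compound for 30 min at 37 C, 5% CO2, then given acetylthiocholine plus Thiolite Green for 40 min at room temperature; thiocholine fluorescence (Ex/Em 490/520 nm) reports endogenous AChE activity.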

For assay [4] the target is unchanged. Put plainly: Acetylcholinesterase (AChE) small molecule antagonists: enzyme-based qHTS assay with human liver microsomes (AID 1347399; calls by dose curve; also: nearly all actives have a fitted effect of over 60% in size). Particulars: Potency: qHTS inhibition. A digest of the protocol: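 Recombinant human AChE (50 mU/mL in the enzyme mix) and human liver microsomes (0.25 mg/mL final) were preincubated with compound and NADPH (0.25 mg/mL final) for 30 min at 37 C. Acetylthiocholine/DTNB was then added; thiocholine was read colorimetrically after 10 min at room temperature.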

Assay [5] deals with Cytochrome P450 2D6 (Homo sapiens) (UniProt P10635). Description: Cytochrome P450 Family 2 Subfamily D Member 6 (CYP2D6) small molecule antagonists: luciferase reporter qHTS assay (AID 1671196). Also: nearly all actives have a fitted effect of over 50% in size. Also: potency is read from the fitted curve at half-maximal effect. The procedure, abridged: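 P450-Glo format: CYP2D6 converts a proluciferin substrate to luciferin in an NADPH-driven reaction lasting 1 h at room temperature. Light output, proportional to CYP2D6 activity, reflects interference by test chemicals.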
Cytochrome P450 2D6 (Homo sapiens), sequence (P10635 whole entry, looked up): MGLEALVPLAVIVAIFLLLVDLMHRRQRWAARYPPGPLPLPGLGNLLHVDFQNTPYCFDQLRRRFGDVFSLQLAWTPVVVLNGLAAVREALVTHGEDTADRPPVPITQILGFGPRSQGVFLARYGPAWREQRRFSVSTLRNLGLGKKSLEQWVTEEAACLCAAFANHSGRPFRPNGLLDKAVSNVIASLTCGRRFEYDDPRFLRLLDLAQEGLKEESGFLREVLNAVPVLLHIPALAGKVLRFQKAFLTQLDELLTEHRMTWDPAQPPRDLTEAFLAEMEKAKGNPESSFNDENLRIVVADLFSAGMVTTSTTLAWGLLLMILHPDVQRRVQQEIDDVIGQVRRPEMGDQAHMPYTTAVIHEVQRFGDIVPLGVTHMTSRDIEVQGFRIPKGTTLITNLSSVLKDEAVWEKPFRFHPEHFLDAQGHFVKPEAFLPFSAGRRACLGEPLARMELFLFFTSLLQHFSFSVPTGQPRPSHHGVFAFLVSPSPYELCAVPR
(In general: A reporter such as luciferase makes a cellular process visible.)

The target of assay [6] is Cytochrome P450 2C19 (Homo sapiens) (UniProt P33261). Description: Cytochrome P450 Family 2 Subfamily C Member 19 (CYP2C19) small molecule antagonists: luciferase reporter qHTS assay (AID 1671197). Also: nearly all actives have a fitted effect of over 65% in size. Also: potency is read from the fitted curve at half-maximal effect. A digest of the protocol: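 P450-Glo CYP2C19 system: enzyme-substrate mix with compound 10 min at room temperature, then NADPH regeneration solution, 1 h at 37C. Proluciferin-to-luciferin conversion detected by luminescence after 20 min with detection reagent; ketoconazole as positive control.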
Cytochrome P450 2C19 (Homo sapiens), sequence (P33261 whole entry, looked up): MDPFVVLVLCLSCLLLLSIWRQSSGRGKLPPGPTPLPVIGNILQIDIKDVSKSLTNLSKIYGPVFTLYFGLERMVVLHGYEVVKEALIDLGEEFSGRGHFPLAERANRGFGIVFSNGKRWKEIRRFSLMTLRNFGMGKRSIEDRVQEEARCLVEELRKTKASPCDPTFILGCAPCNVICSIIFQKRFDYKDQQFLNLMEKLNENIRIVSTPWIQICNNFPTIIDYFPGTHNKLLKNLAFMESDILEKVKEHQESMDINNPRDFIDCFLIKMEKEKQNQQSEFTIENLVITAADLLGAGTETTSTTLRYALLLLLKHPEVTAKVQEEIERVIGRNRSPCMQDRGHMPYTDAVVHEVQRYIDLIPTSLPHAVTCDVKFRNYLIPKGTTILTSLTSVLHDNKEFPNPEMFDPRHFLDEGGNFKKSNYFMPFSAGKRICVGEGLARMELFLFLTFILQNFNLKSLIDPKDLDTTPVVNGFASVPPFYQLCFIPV

In assay [7] the target is Cytochrome P450 2C9 (Homo sapiens) (UniProt P11712). Description: Cytochrome P450 Family 2 Subfamily C Member 9 (CYP2C9) small molecule antagonists: luciferase reporter qHTS assay (AID 1671198). Also: nearly all actives have a fitted effect of over 50% in size. Also: potency is read from the fitted curve at half-maximal effect. A digest of the protocol:
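CYP2C9 activity was measured with a P450-Glo proluciferin substrate. Enzyme–substrate mix was held with compound for 10 min at room temperature, then NADPH regeneration solution was added for 1 h at 37C. Luciferin product was read as luminescence.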

The target in assay [8] is Cytochrome P450 1A2 (Homo sapiens) (UniProt P05177). Put plainly: Cytochrome P450 Family 1 Subfamily A Member 2 (CYP1A2) small molecule antagonists: luciferase reporter qHTS assay (AID 1671199). Also: nearly all actives have a fitted effect of over 50% in size. Also: potency is read from the fitted curve at half-maximal effect. The procedure, abridged:
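Inhibition of CYP1A2 conversion of proluciferin to luciferin, detected by luminescence. Reaction run 1 h at room temperature with NADPH regeneration after brief compound preincubation.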

The target in assay [9] is Voltage-gated inwardly rectifying potassium channel KCNH2 (Homo sapiens) (UniProt Q12809). Put plainly: Human Ether-a-go-go-Related Gene (hERG) channel small molecule antagonists: fluorescence cell-based qHTS assay (AID 1671200). The procedure, abridged:
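In this thallium-flux screen, overnight-cultured U2OS cells bearing the channel are dye-loaded in darkness for an hour, rested 10 min at room temperature, and then monitored kinetically at 480/540 nm for two minutes post-stimulus.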

Assay [10] concerns the target Cytochrome P450 3A4 (Homo sapiens) (UniProt P08684). Description: Cytochrome P450 Family 3 Subfamily A Member 4 (CYP3A4) small molecule antagonists: luciferase reporter qHTS assay (AID 1671201). Also: nearly all actives have a fitted effect of over 50% in size. Also: potency is read from the fitted curve at half-maximal effect. The procedure, abridged:
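CYP3A4 activity was followed with a P450-Glo proluciferin substrate. Test compounds in DMSO were preincubated 10 min; NADPH regeneration then ran 1 h, and light output was read 20 min after detection reagent.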

Cytochrome P450 3A4 (Homo sapiens), sequence (P08684 whole entry, looked up): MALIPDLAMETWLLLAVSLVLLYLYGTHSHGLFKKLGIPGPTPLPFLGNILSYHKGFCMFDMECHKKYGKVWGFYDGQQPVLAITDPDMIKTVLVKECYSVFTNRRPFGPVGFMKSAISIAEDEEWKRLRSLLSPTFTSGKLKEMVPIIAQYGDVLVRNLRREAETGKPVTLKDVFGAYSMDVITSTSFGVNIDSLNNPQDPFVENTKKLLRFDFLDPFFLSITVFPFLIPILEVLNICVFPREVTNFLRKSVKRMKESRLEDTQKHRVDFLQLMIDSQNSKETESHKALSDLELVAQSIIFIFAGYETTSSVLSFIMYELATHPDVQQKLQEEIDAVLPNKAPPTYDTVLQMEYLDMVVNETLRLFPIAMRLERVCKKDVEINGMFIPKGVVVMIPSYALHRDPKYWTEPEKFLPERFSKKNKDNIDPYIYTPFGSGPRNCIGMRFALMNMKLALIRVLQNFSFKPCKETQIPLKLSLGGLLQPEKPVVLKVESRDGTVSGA
Cytochrome P450 2C9 (Homo sapiens), sequence (P11712 whole entry, looked up): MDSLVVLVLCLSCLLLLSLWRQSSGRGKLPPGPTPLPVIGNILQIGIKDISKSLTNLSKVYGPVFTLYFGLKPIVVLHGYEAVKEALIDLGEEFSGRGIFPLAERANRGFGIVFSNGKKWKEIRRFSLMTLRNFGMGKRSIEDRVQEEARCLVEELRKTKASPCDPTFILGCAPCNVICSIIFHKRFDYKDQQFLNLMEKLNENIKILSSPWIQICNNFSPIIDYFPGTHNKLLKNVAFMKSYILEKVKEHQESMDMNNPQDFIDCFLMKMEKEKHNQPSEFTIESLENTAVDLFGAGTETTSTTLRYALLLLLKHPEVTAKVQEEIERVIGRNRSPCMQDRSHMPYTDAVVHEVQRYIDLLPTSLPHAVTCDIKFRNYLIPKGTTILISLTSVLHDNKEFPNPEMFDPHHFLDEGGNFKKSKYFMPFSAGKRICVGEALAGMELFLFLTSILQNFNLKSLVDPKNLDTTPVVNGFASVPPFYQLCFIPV
Acetylcholinesterase (Homo sapiens), sequence (P22303 whole entry, looked up): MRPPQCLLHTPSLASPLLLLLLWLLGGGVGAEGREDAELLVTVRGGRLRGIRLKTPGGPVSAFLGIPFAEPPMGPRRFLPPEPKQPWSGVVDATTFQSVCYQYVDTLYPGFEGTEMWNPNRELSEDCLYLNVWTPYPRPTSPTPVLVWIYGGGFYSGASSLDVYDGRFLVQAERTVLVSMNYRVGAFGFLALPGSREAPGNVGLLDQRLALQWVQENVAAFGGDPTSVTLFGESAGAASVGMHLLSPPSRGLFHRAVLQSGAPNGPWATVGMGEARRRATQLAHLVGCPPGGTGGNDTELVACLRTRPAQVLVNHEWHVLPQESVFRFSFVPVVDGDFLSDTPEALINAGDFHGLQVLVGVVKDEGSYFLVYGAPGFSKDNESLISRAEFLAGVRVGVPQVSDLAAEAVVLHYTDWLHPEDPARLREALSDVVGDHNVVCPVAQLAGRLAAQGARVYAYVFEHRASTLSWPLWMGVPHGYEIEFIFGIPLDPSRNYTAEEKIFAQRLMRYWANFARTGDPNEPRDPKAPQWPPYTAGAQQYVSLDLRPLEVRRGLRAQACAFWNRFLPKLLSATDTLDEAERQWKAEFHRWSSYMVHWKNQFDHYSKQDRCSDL
Voltage-gated inwardly rectifying potassium channel KCNH2 (Homo sapiens), sequence (Q12809 whole entry, looked up): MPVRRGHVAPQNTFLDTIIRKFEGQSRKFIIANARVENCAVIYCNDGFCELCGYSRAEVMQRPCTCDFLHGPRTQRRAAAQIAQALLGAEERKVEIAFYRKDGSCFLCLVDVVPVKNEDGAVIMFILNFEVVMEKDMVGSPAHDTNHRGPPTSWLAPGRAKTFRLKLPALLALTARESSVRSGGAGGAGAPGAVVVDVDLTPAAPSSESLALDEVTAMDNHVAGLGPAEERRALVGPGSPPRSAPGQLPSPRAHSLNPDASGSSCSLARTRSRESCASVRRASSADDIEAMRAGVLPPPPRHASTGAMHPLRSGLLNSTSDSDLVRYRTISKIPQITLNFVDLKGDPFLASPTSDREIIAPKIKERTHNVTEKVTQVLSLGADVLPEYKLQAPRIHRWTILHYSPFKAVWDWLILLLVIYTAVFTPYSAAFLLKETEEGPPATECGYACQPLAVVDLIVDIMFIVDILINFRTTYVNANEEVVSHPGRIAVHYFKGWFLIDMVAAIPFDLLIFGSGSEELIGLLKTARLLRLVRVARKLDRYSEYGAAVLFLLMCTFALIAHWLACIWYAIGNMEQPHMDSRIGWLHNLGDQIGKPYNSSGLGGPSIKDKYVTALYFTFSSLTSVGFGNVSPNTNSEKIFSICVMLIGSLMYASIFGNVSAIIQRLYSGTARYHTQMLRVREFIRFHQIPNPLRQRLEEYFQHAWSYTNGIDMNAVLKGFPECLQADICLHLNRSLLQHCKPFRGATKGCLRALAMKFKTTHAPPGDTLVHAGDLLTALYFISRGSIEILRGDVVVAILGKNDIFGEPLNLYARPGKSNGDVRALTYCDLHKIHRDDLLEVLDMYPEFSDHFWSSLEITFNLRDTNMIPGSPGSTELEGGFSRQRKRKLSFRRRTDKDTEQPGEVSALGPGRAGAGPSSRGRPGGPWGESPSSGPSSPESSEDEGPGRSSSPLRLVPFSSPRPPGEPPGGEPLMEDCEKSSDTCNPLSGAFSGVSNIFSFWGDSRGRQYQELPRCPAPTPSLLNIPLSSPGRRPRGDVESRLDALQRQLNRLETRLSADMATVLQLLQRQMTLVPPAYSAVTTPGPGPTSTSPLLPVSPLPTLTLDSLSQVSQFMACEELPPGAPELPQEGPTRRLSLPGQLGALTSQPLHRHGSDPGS
Cytochrome P450 1A2 (Homo sapiens), sequence (P05177 whole entry, looked up): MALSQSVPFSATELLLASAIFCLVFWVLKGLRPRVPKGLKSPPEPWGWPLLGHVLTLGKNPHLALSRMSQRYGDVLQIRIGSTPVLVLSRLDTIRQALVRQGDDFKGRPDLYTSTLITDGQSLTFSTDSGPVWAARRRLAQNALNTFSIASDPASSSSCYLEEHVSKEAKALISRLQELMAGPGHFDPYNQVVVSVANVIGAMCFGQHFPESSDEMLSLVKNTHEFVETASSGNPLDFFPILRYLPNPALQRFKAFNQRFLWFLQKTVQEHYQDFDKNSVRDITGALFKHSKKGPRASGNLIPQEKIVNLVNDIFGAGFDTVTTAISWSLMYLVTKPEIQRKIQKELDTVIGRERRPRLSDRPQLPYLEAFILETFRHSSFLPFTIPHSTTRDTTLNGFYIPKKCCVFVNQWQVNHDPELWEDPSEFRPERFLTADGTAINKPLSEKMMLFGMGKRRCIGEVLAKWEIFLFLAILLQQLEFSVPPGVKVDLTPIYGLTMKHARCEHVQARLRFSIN

As for `CCOc1nc(F)cc2nc(S(=O)(=O)Nc3c(Cl)cccc3Cl)nn12`, the Potency result in assay [1], in [2], in assay [3], in assay [4], in [5] and in [6] was “inactive” each time. In addition, the Potency result in assay [8] and in [9] was “inactive” each time. Further, the Potency in assay [7] is 71 µM (active).

For the compound `COP(=O)(OC)O/C(=C/Cl)c1cc(Cl)c(Cl)cc1Cl`, the Potency is 42.2 µM (active) in [1]; 37.6 µM (active) in assay [3]; 33.5 µM (active) in assay [5]; 5.31 µM (active) in assay [6]; 23.7 µM (active) in assay [7]; 2.66 µM (active) in assay [8]. Further, the Potency entry in assay [2], in assay [4], in assay [9] and in assay [10] was “inactive” in each case.

As to `CNC(C)Cc1ccccc1OC` (configuration not stated), the Potency result in [1], in [2], in assay [3], in assay [4], in assay [6] and in [7] was “inactive” each time. In addition, the Potency entry in [8], in [9] and in [10] was “inactive” each time. In [5], the Potency was 13.8 µM (active).

In the case of `CC(=O)CCC(C)=O`, the Potency entry in assay [1], in assay [2], in [3], in assay [4], in assay [5] and in assay [6] was “inactive” in each case. In addition, the Potency result in assay [7], in assay [8], in [9] and in assay [10] was “inactive” throughout.

Turning to `COC(N)=O`, the Potency result in assay [1], in assay [2], in [3], in assay [4], in assay [5] and in assay [6] was “inactive” each time. Further, the Potency result in [7], in assay [9] and in [10] was “inactive” each time. In addition, the Potency in [8] was 35.6 µM (active).

Consider `CN1C(=O)NC(=O)C(C)(C2=CCCCC2)C1=O` (configuration not stated), for which the Potency entry in assay [1], in assay [2], in assay [3], in assay [4], in [5] and in [6] was “inactive” in each case. Besides, the Potency entry in [7], in assay [8], in assay [9] and in assay [10] was “inactive” throughout.

For the compound `O=C(O)C(F)(F)C(F)(F)C(F)(F)C(F)(F)C(F)(F)C(F)(F)C(F)(F)C(F)(F)C(F)(F)F`, the Potency result in assay [1], in [2], in [3], in [4], in assay [5] and in [6] was “inactive” each time. For the same compound, the Potency result in assay [8], in assay [9] and in [10] was “inactive” in each case. In addition, the Potency in [7] was 2.83 µM (active).

Turning to `COc1nn(C(=O)NS(=O)(=O)c2ccccc2OC(F)(F)F)c(=O)n1C`, the Potency result in assay [1], in assay [2], in [3], in assay [4], in assay [5] and in assay [6] was “inactive” each time. For the same compound, the Potency entry in assay [8], in assay [9] and in [10] was “inactive” each time. Also, the Potency in [7] is 32.5 µM (active).

In the case of `CC(C)N(CCC(C(N)=O)(c1ccccc1)c1ccccn1)C(C)C` (configuration not stated), the Potency entry in assay [1], in [2], in [3] and in [4] was “inactive” each time.

For `O=C(CCl)c1ccc(Cl)cc1Cl`, the Potency result in [1], in assay [2], in assay [3], in assay [4], in [9] and in [10] was “inactive” each time. The Potency in assay [5] is 39.8 µM (active) and 38.9 µM (active); in assay [6] it was 17.8 µM (active) and 9.77 µM (active); in [7], 12.6 µM (active) and 17.4 µM (active); in assay [8] it was 35.4 µM (active) and 12.9 µM (active).

Turning to `c1ccoc1`, the Potency entry in assay [1], in assay [2], in assay [3], in [4], in [5] and in assay [6] was “inactive” each time. Also, the Potency entry in [7], in [8], in [9] and in assay [10] was “inactive” throughout.

`O=S1(=O)OC(c2cc(Br)c(O)c(Br)c2)(c2cc(Br)c(O)c(Br)c2)c2ccccc21`: the Potency result in assay [1], in [2], in [3], in assay [4] and in assay [9] was “inactive” each time. Also, the Potency is 58 µM (active) in [5], 73 µM (active) in [6], 16.3 µM (active) in assay [7] and 32.6 µM (active) in assay [8].

On to `ClCc1cccc(Cl)c1`, for which the Potency result in [1], in [2], in [3], in [4], in assay [6] and in assay [7] was “inactive” in each case. In addition, the Potency result in assay [8], in assay [9] and in assay [10] was “inactive” each time. For the same compound, the Potency in [5] was 27.5 µM (active).

For the compound `O=C(O)CC(Cl)C(=O)O` (configuration not stated), the Potency result in [1], in assay [2], in assay [3], in assay [4], in assay [5] and in assay [6] was “inactive” each time. Further, the Potency entry in assay [7], in [8], in [9] and in assay [10] was “inactive” throughout.

`COc1cc(CC(C)N)cc2c1OCO2` (configuration not stated): the Potency entry in [1], in assay [2], in assay [3], in assay [4], in [6] and in assay [7] was “inactive” throughout. The Potency entry in [9] and in assay [10] was “inactive” throughout. The Potency in assay [5] was 2.09 µM (active); in [8], 74.1 µM (active).

For the compound `CCCC(Cn1cncn1)c1ccc(Cl)cc1Cl` (configuration not stated), the Potency entry in assay [1], in assay [2], in assay [3], in assay [4], in assay [9] and in [10] was “inactive” in each case. Also, the Potency in assay [5] is 31.7 µM (active); in assay [6], 0.142 µM (active); in [7], 5.64 µM (active); in [8], 22.4 µM (active).

With `Sc1ccccc1Cl`, the Potency result in assay [1], in [2], in [3], in [4], in [5] and in assay [6] was “inactive” throughout. Besides, the Potency result in assay [7], in assay [8], in [9] and in [10] was “inactive” in each case.

As for `CC(=O)C(C)(C)C`, the Potency result in assay [1], in assay [2], in assay [3], in assay [4], in assay [5] and in assay [6] was “inactive” throughout. For the same compound, the Potency result in assay [7], in assay [9] and in [10] was “inactive” throughout. The Potency in assay [8] was 37 µM (active).

As to `c1ccc(CN2CCNCC2)cc1`, the Potency entry in assay [1], in assay [2], in assay [3], in assay [4], in assay [6] and in [7] was “inactive” in each case. The Potency result in [8], in [9] and in [10] was “inactive” in each case. Further, the Potency in assay [5] is 17.2 µM (active).

Take `CCC(Cl)CCl` (configuration not stated): the Potency entry in assay [1], in assay [2], in assay [3], in [4], in assay [5] and in assay [6] was “inactive” throughout. Also, the Potency result in assay [7], in assay [8], in assay [9] and in assay [10] was “inactive” each time.

Take `CCCCCCCCCCOC(=O)c1ccccc1C(=O)OCCCCCCCCCC`: the Potency result in [1], in [2], in [3], in assay [4], in assay [5] and in [6] was “inactive” throughout. Moreover, the Potency entry in assay [7], in assay [8], in assay [9] and in assay [10] was “inactive” each time.

With `O=C(Nc1ccccc1)Nc1cnns1`, the Potency result in assay [1], in [2], in [3], in [4] and in assay [9] was “inactive” in each case. Also, the Potency is 31.7 µM (active) in assay [5]; 39.9 µM (active) in [6]; 35.6 µM (active) in [7]; 3.56 µM (active) in assay [8]; 3.56 µM (active) in [10].

(Values after PubChem BioAssay (Tox21).)
